# Most compounds without a hit are left out; they make up all but 19% or so of the library.
# DT40 TDP1 no CPT: qHTS for Inhibitors of human tyrosyl-DNA phosphodiesterase 1 (TDP1): qHTS in cells in absence of CPT; DT40 Tdp1-/- hTDP1 cells, no CPT, ATP luminescence, 48 h; Potency, µM (series often up to 46.2 µM), inactives show at the top dose activity change, negative = growth inhibition, usual class: inhibitors; 420,000 compounds, 15% hits; further: potency means the concentration at half of the fitted maximal effect; on the % scale 0 is the no-effect control and ±100 the full control effect; nearly all actives have a fitted effect of over 55% in size
#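 No-CPT arm: Tdp1-/-;hTDP1 DT40 cells (400/well) plus compounds, incubated ≥48 hr at 37 °C. Readout CellTiter-Glo luminescence.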
# IL1B secr inh: blocks inflammasome-driven IL-1 beta release | 360,000 compounds, 4.7% hits | THP-1 LPS/ATP IL-1B secretion, AlphaLISA, 16 h; stronger effect = lower value | activity change, % at 57.5 µM; in the data active means activity change below about -50%; inconclusive means mostly about -30% to -49%; further: on the % scale 0 is the no-effect control and ±100 the full control effect
#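 Secreted IL-1B measured by AlphaLISA bead assay after 16 h compound exposure of THP-1 cells; compounds (final up to 57.5 uM) added 1 h before LPS (250 ng/mL) and ATP (1.25 mM) stimulation; lower signal means less secretion.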
# TGFb SMAD3 inh: blocks TGF-b signaling. HepG2 CAGA-GFP TGF-b/SMAD3 reporter, GFP fluorescence, 18 h; TGF-beta stimulated, 500 pg/mL final. Potency, µM (highest dose often 46.1 µM), for the others: at the top dose activity, negative = inhibition, most hits filed as inhibitors. 410,000 compounds, 1.2% hits. AID 588855; further: potency means the concentration at half of the fitted maximal effect; on the % scale 0 is the no-effect control and ±100 the full control effect; nearly all actives have a fitted effect of over 65% in size
#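 Cell-based qHTS in HEPG2 carrying a CAGA-GFP Smad reporter; compounds added before 500 pg/mL final TGF-beta, 18 h incubation at 37 degrees C, GFP fluorescence quantified per cell by imaging cytometry.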
# TDP1 inh: inhibitors of human tyrosyl-DNA phosphodiesterase TDP1; Q9NUW8; recombinant TDP1, AlphaScreen DNA substrate cleavage; Potency, µM (series often up to 130 µM), without a hit: top-dose activity change, negative = inhibition, most hits filed as inhibitors; 350,000 compounds, 0.28% hits; further: potency means the concentration at half of the fitted maximal effect; on the % scale 0 is the no-effect control and ±100 the full control effect; nearly all actives have a fitted effect of over 40% in size
# Target sequence (Q9NUW8 whole entry, looked up): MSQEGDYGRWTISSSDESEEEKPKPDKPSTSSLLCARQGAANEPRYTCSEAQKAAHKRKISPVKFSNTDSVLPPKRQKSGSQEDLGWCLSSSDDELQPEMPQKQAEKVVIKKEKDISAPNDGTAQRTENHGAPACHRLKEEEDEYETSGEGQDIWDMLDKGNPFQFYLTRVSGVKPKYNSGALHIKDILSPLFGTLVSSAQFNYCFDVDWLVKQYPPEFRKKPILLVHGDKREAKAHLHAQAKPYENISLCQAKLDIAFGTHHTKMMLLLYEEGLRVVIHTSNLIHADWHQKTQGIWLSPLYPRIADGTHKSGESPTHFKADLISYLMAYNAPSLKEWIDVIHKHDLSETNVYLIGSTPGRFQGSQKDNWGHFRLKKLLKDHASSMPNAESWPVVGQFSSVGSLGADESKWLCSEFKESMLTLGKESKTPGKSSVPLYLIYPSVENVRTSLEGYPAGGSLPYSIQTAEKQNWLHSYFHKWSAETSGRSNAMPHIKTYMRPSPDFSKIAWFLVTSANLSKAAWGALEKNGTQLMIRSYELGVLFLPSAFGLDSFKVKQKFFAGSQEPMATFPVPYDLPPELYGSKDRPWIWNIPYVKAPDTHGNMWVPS
#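 Enzyme-compound mixtures sat 15 min at room temperature, followed by a 5 min reaction with 15 nM final substrate and 10 min with AlphaScreen beads. Recombinant human Tdp1 was used at 1 nM final.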
# DT40 TDP1 CPT: growth inhibition of DT40 Tdp1-/-;hTDP1 cells with camptothecin (screen for TDP1 inhibitors); chicken DT40 Tdp1-/-;hTDP1 cells + 20 nM CPT, ATP luminescence, 48 h; Potency, µM (highest dose often 46.2 µM), for inactives: top-dose activity change, negative = growth inhibition, most hits filed as inhibitors; 420,000 compounds, 12% hits; AID 686979; further: potency means the concentration at half of the fitted maximal effect; on the % scale 0 is the no-effect control and ±100 the full control effect; nearly all actives have a fitted effect of over 55% in size
#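 Chicken DT40 Tdp1-/- cells stably complemented with human TDP1 were seeded at 400 cells/well in medium containing 20 nM camptothecin, exposed to pin-transferred compounds, and grown at 37 °C for at least 48 hr. Viability was read as ATP luminescence.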
# HepG2 tox: HepG2 cytotoxicity, counter-screen for TGF-b inhibitors. HepG2 CAGA-GFP viability, ATP luminescence, 18 h. Potency, µM (top dose mostly 46.1 µM), for inactives: at the highest dose activity change, negative = cytotoxicity, hits mostly cytotoxic. 410,000 compounds, 0.76% hits. AID 588856; further: potency means the concentration at half of the fitted maximal effect
#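 HepG2 CAGA-GFP cells (1000/well, DMEM with 1% FBS) received compound, then TGF-beta at 500 pg/mL final, and were incubated 18 hours at 37 degrees C. Viability was read by CellTiter-Glo luminescence. Media-only wells were set as complete cell-killing and DMSO as no toxicity.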
# * hit, by the source's call; ? = inconclusive; . = not tested or not shown; [ ] = dose if it differs, or a comment. Unless noted, the call rests on the fitted dose curve; in most records, active means well fitted curve in the direction sought with a large enough effect; inconclusive means small, poorly fitted or top-dose-only effect, or another doubt; inactive means no such curve, though single readings can be large; an effect the other way counts as inactive or inconclusive.
SMILES,DT40 TDP1 no CPT,IL1B secr inh,TGFb SMAD3 inh,TDP1 inh,DT40 TDP1 CPT,HepG2 tox
CCOc1ccccc1OCCCC(=O)N1CCN(S(=O)(=O)c2ccc(Cl)cc2)CC1,18.4µM*,-12.3,-24.0%,2.7%,?,-6.7%
CC(C)N(C(=O)c1ccc(Cc2cn(C)c3ccccc23)nc1)C(C)C,?,9.7,-2.6%,.,?,-21.1%
Cc1c(C(=O)N2CCCC(C)C2)sc2ncnc(NCCN3CCCCC3)c12 (stereo not drawn),-23.9%,.,.,.,-2.5%[9.04 µM],.
CC(C)(C)n1ncc2c(=O)n(Cc3ccccc3SC(F)(F)F)cnc21,.,.,?,.,.,-21.3%
O=S(=O)(NCCCCNS(=O)(=O)c1cccc2cccnc12)c1cccc2cccnc12,-21.8%,.,-1.0%,.,3.4%,-3.4%
COc1ccccc1S(=O)(=O)Cc1ccc(C(=O)NCc2cccs2)o1,?,-19.1,0.0%,-2.0%,-1.3%,0.4%
Nc1nc(-c2ccc(C(=O)O)cc2)cs1,-6.8%,11.3,0.3%,-8.0%,13.8%,2.5%
Oc1ccccc1C=NNc1nc2ccccc2s1,0.0517µM*,?,?,.,0.0651µM*,-44.2%
COc1ccc(/C=N/NC(=S)Nc2ccccc2)cc1COc1ccc(F)cc1,-104.1%,4.0,-1.2%,1.1%,0.6%,3.0%
CSc1ncc(C(=O)Nc2cccnc2)c(C(F)(F)F)n1,-1.4%,-1.1,7.1%,.,-10.8%,3.1%
Oc1ccc(/C=N/Nc2cc(N3CCCC3)nc(N3CCCC3)n2)cc1,?,-101.1*,-3.8%,5.3%,?,-28.6%
N#Cc1c(-c2ccccc2)cc(-c2ccccc2)nc1SCC(=O)Nc1ccc(Cl)cc1,-19.6%,.,183.4%,.,-2.1%,108.2%
O=C(NC1CC1)c1ccc(CN(c2ccccc2)S(=O)(=O)c2ccccc2)cc1,-18.7%,-19.3,0.0%,-2.6%,-19.8%,0.1%
CC1(C)Cc2ccccc2-c2nc(NCCO)n(-c3ccccc3)c(=O)c21,18.4µM*,-16.1,6.6%,9.5%,18.4µM*,3.7%
CCOc1ccccc1NC(=O)Cn1nnc2sc(-c3ccccc3)cc2c1=O,?,.,-2.7%,0.0%,-13.8%,-12.2%
Cc1c(C(=O)NCc2ccc3c(c2)OCCO3)sc(=O)n1Cc1ccccc1C(F)(F)F,?,-5.6,-15.0%,.,?,-20.2%
Cc1cc(C)cc(NC(=O)Nc2cccnc2)c1,0.7%,-20.2,0.0%,.,?,-0.1%
CCOc1cccc(C2c3[nH]c4ccccc4c3CCN2C(=O)c2ccccc2F)c1 (stereo not drawn),16.4µM*,.,?,8.1%,?,-16.6%
O=[N+]([O-])c1cccc(-c2cc(-c3cc(Br)ccc3O)[nH]n2)c1,20.6µM*,-89.0*,?,-0.7%,?,-140.7%
C#CCOCCOCCOCCNc1nc(N2CCN(C(=O)[C@H]([C@@H](C)CC)n3cc([C@@H](N)CC(C)C)nn3)CC2)nc(N2CCN(C(=O)[C@H](Cc3cc4ccccc4[nH]3)n3cc([C@@H](N)Cc4ccc(O)cc4)nn3)CC2)n1,?,-56.5*,-6.7%,7.7%,?,-22.9%
Oc1ccc(N=C/C=C/c2cccc(Br)c2)cc1-c1nc2ccccc2s1,20.6µM*,-14.9,-6.1%,0.0%,11.6µM*,-19.8%
COc1ccc(/C=N/Nc2nc3ccccc3s2)cc1O,?,-86.6*,-8.4%,-1.1%,17.3%,-29.4%
CC(C)CNc1nc(N)c([N+](=O)[O-])c(N2CCCCCC2)n1,16.4µM*,-13.0,?,.,?,-141.6%
O=C(NCc1ccc(F)cc1)C1CCN(S(=O)(=O)N2CCCC2)CC1,16.4µM*,0.5,0.8%,2.5%,?,29.5%
O=C(Nc1ccc(F)cc1F)C(Cc1ccccc1)N1Cc2ccccc2C1=O (stereo not drawn),-21.4%,.,-14.1%,5.0%,?,-13.6%
SMILES,DT40 TDP1 no CPT,IL1B secr inh,TGFb SMAD3 inh,TDP1 inh,DT40 TDP1 CPT,HepG2 tox
CC(C)C[C@@H](CNCC(=O)[C@H](C)NC(=O)c1[nH]cnc1C(=O)N[C@H](CN)CC(C)C)NC(=O)c1nc[nH]c1C(=O)N[C@@H](C)C(=O)O,-6.3%,13.0,2.1%,.,-12.6%,-4.4%
COc1ccc(Cl)cc1S(=O)(=O)N1CCCC(C(=O)N2CCOCC2)C1 (stereo not drawn),0.1%,5.4,1.0%,-0.3%,13.9%,-11.1%
CC(=O)OCCN1C(=O)c2c(C)nc3ccc(S(=O)(=O)N4CCOCC4)cc3c2C1=O,.,.,.,6.2%,.,.
CC(C)CC(=O)O/N=C1\C(=O)N(Cc2ccc(Cl)cc2)c2ccc([N+](=O)[O-])cc21,.,.,.,6.7%,.,.
COc1ccc(/C=C\c2nc(=O)c3ccccc3o2)cc1,7.31µM*,-3.6,-2.1%,2.9%,?,-2.6%
CS(=O)(=O)N1CCc2cc(NC(=O)c3ccc(Cl)cc3Cl)ccc21,-27.7%,-10.0,-1.9%,-2.5%,-6.8%,-3.4%
Cc1ccc(Cc2c(C3CCCCC3)nc3c(C)cc(Br)cn23)cc1,-18.1%,36.5,.,.,?,.
Cc1ccc(C)c(CNC(=O)c2cnc3sc(N4CCCC4)nn3c2=O)c1,18.4µM*,.,?,3.9%,16.4µM*,-6.6%
Cc1cccc(C2CC3(CC(C)(C)NC(=S)N3)Oc3cc(O)ccc32)c1 (stereo not drawn),13µM*,-73.3*,-17.4%,8.4%,20.6µM*,-12.7%
CCOc1ccc(NC(=O)c2ccc(F)c(S(=O)(=O)N3CCN(c4ccccn4)CC3)c2)cc1,16.4µM*,-5.8,?,2.0%,?,-49.2%
O=C(COc1cccc2ccccc12)Nc1cc(Cl)ccc1C(=O)O,-9.7%,-53.2*,0.0%,5.2%,10.9%,-30.7%
COc1cc(C(=O)Nc2ccc(NC(=O)c3ccc(Br)cc3)cc2)cc(OC)c1OC,-3.7%,.,-28.8%,4.8%[12.3 µM],-1.8%,2.9%
COc1cccc(CN2CCc3nnc(CCc4ccccc4)n3CC2)c1OC,-9.5%,.,.,.,0.4%[9.04 µM],.
CCCN(CCC)C(=O)C1CCN(c2cc(C)nc3c(-c4ccc(Cl)cc4)c(C)nn23)CC1,?,.,-0.1%,5.8%,-26.8%,2.4%
CSc1ccc(CNC(=O)Cc2ccc(NC(=O)C3=C(C)OCCS3)cc2)cc1,2.91µM*,23.1,-15.7%,5.0%,2.91µM*,-4.4%
Nc1c(C2CCCCC2)c(=O)on1C(=O)c1ccccc1,?,13.4,-3.1%,.,?,0.0%

# Assay outcomes as filed in PubChem.
